PubChem BioAssay AID686978 (National Center for Advancing Translational Sciences (NCATS), 2013)
Among all 420,000 compounds or so, about 64,000 (15%) were called active. Roughly 27% stayed inconclusive and do not appear here. Calls follow the shape of the dose curve; as a rule, active = well fitted inhibition curve with a large enough effect; inconclusive = small, poorly fitted or top-dose-only effect; inactive = flat fitted curve, though single readings scatter. Not all results are given here. Entries that show only a call come without a potency.

Assay: qHTS for Inhibitors of human tyrosyl-DNA phosphodiesterase 1 (TDP1): qHTS in cells in absence of CPT; also: nearly all actives have a fitted effect of over 55% in size
Settings: DT40 Tdp1-/- hTDP1 cells, no CPT, ATP luminescence, 48 h; activity change, negative = growth inhibition: at 46.2 µM (top of the series)
How it was run: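 No-CPT arm: Tdp1-/-;hTDP1 DT40 cells (400/well) plus compounds, incubated ≥48 hr at 37 °C. Readout CellTiter-Glo luminescence.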
Potency is read from the fitted curve at half-maximal effect.

SMILES | Potency
CCCc1cc(=O)[nH]c(SCC(=O)Nc2sc3c(c2C#N)CCCC3)n1 | inactive
Cc1ccc(CN2CCN(Cc3cn(C)nc3-c3ccccc3)CC2CCO)o1 (centres undefined) | inactive
CC(C)Nc1nc(NCCOc2ccccc2Cl)c2sccc2n1 | 20.6 µM (active)
O=C(Nc1ccc(F)cc1)C(CCc1ccccc1)N1CCN(CC(=O)N2CCCC2)CC1 (centres undefined) | inactive
OC(C#CCN1CCOCC1)(c1ccccc1)C1CCCCC1 (centres undefined) | inactive
O=C1C2C3C=CC(C3)C2C(=O)N1c1ccc(-c2nc3ccccc3c(=O)o2)cc1 (centres undefined) | inactive
Cc1cccc(NC(=O)C(C)N2C(=O)C3C4CC(C(Br)C4Br)C3C2=O)c1 (centres undefined) | inactive
CCOC(=O)c1c(NC(=O)CSc2nnc(CNc3ccc(C)cc3C)o2)sc(C)c1C | inactive
COc1cccc(CNC(=O)c2ccc3c(c2)sc2nc(-c4cccc(OC)c4)cn23)c1 | 4.11 µM (active)
COC(=O)c1ccc2nc(-c3ccc(F)cc3)c(Cc3ccc(C)cc3)n2c1 | inactive
CC(NC(=O)Cn1cc(C(F)(F)F)cc(Cl)c1=O)c1ccccc1 (centres undefined) | inactive
Cc1cccc(-n2cnc(C(=O)NNC(=S)Nc3ccccc3)c2)n1 | 23.1 µM (active)
CNC(=S)Nc1ccc([N+](=O)[O-])cc1 | inactive
O=C(NCc1ccncc1)c1cccc(NS(=O)(=O)c2ccc(F)c(F)c2)c1 | inactive
Cc1ccc(NC(=O)COC(=O)CCc2nc3ccccc3n2-c2ccccc2)c(C)c1 | inactive
CCCOc1ccc(C(=O)NCCc2ccccc2)cc1 | inactive
O=C1C(=O)N(CC2COc3ccccc3O2)c2ccccc21 (centres undefined) | 1.46 µM (active)
CCOc1ccc(C(CC(=O)O)NC(=O)C23CC4CC(CC(C4)C2)C3)cc1OC (centres undefined) | inactive
O=[N+]([O-])/C=C1\CCCCCN1 | inactive
COc1ccc(-c2ccc3[nH]c4c(c3c2)CCN2C[C@H]3[C@H](C)ON(C)[C@H]3C[C@@H]42)cc1 | 20.6 µM (active)
Cc1ccc(CNC(=O)C2CCCN(S(C)(=O)=O)C2)cc1 (centres undefined) | inactive
O=C(C1CCN(S(=O)(=O)c2cnc[nH]2)CC1)N1CCN(Cc2ccc3c(c2)OCO3)CC1 | 20.6 µM (active)

SMILES | Potency
Cc1ccc(C(C(=O)NCC2CCCO2)N(C(=O)c2snc(C(N)=O)c2N)c2ccc(C(C)C)cc2)o1 (centres undefined) | 18.4 µM (active)
CC(=O)c1cc(C#N)c(N2CCCCC2)nc1C | inactive
C/C=C/c1ccc(OCC(=O)OCC(=O)Nc2c(C)nn(-c3ccccc3)c2C)c(OC)c1 | inactive
CC(NC(=O)c1cc(Sc2ccc(F)cc2F)nc2ccccc12)c1ccccc1 (centres undefined) | 23.1 µM (active)
COc1ccc(CN(C)CCn2cc(C(=O)N3CCSCC3)nn2)cc1C | inactive
CN(C(=O)COC(=O)CCCc1c[nH]c2ccccc12)c1c(N)n(Cc2ccccc2)c(=O)[nH]c1=O | inactive
O=S(=O)(NC1CCCCC1)c1ccc(F)c2ccccc12 | inactive
CC(C)C(=O)Nc1oc(-c2ccccc2)cc1C#N | inactive
CC(=O)OCC(COC(C)=O)OC(C)=O | inactive
COC(=O)c1ccc(COC(=O)c2c(C)nn(Cc3ccccc3Cl)c2Cl)o1 | inactive
CCOc1c(Cl)cc(/C=N/O)cc1OC | inactive
COc1ccc(C(=O)OCC(=O)NCC2CCCCC2)cc1S(=O)(=O)N1CCCc2ccccc21 | inactive
CCCOc1ccc(C2NC(=O)NC(c3ccccc3)=C2C(C)=O)cc1OCC (centres undefined) | 23.1 µM (active)
CC(C)(C)S(=O)(=O)N1Cc2cc(CO)cc(CCO)c2[C@H]1CCO | inactive
O=C(CNC(=O)c1ccccc1F)c1ccc(Br)cc1 | inactive
CCCCC1S/C(=N/N=C/c2cccs2)NC1=O (centres undefined) | 18.4 µM (active)
CCCC(=O)N1CCC1(C)C(=O)NCc1ccc(C(C)C)cc1 (centres undefined) | inactive
CS(=O)(=O)N(Cc1ccccc1Cl)c1ccc(C(=O)NCc2cccnc2)cc1 | 14.6 µM (active)
CCOc1cccc2cc(C(=O)OCC(=O)Nc3c(C)cccc3CC)c(=O)oc12 | inactive
Cc1cccc(S(=O)(=O)c2cn(Cc3ccccc3)c3cc(N4CCOCC4)c(F)cc3c2=O)c1 | 20.6 µM (active)
Cc1ccn(CC(=O)N2N=C(C(F)F)CC2(O)C(F)F)n1 (centres undefined) | inactive
CCOC(=O)C1CCN(C(c2cc3cc(C)cc(C)c3[nH]c2=O)c2nnnn2C2CCCCC2)CC1 (centres undefined) | inactive

SMILES | Potency
CCOC(=O)Nc1sc(C(=O)N(C)C)c(C)c1C(=O)OCC | inactive
COc1ccccc1C(=O)NCCC(=O)NC(C)CCc1ccccc1 (centres undefined) | inactive
COCC(C)NC(=O)COc1nncc2ccccc12 (centres undefined) | inactive
O=C(C1CCCO1)N1CCN(C(=S)NC2CC2)CC1 (centres undefined) | inactive
CCc1cc(Br)ccc1NC(=O)C1CCCO1 (centres undefined) | inactive
CC(=O)c1ccc(NC(=O)C(C)N(C)CC(=O)Nc2ccccc2Cl)cc1 (centres undefined) | inactive
CC1CC(C)CN(CCCNC(=O)c2csc3c2CCCCC3)C1 (centres undefined) | inactive
Cc1cc(=O)[nH]c(SCc2cc(Cl)ccc2OC(F)F)n1 | inactive
O=S(=O)(Nc1ccc2cn[nH]c2c1)c1ccccc1 | inactive
COC(=O)c1cn(CC(=O)NCc2cccs2)c2ccccc12 | inactive
CCCS(=O)(=O)Nc1c(C(=O)O)[nH]c2ccccc12 | inactive
COC(=O)C1C(=O)CC(C)(O)C(C(=O)OC)C1c1ccc2c(c1)OCO2 (centres undefined) | inactive
O=C(C1CCCO1)N1CCN(C(=S)Nc2cccc(Cl)c2)CC1 (centres undefined) | inactive
CCN(CC)CCNC(=O)CN1N=C(c2ccc(OC)cc2)CCC1=O | inactive
O=C(O)CC(c1ccccc1)n1cnnn1 (centres undefined) | inactive
O=C(NC1CCCC1)C(=O)c1c[nH]c2ccccc12 | inactive
CC1(C)S[C@@H]2[C@H](NC(=O)COc3ccccc3)C(=O)N2C1C(=O)OCc1ccccc1 (some centres undefined) | inactive
Cc1ccc(-n2nc3ccc(NC(=O)/C=C/c4ccco4)cc3n2)cc1C | 18.4 µM (active)
CCOC(=O)N1CCC(NC(=O)Cc2cn(C)c3ccccc23)CC1 | inactive
CC1CCCCC1NC(=O)c1cn(C)c2ccc(S(=O)(=O)N3CCOCC3)cc2c1=O (centres undefined) | inactive
Cc1ccc(NC(=O)Cn2c(C)csc2=O)cc1 | inactive
CCOc1ccc(N/C(N)=N/c2nc(C)c(C)c(=O)[nH]2)cc1 | inactive

SMILES | Potency
COc1cc(NC(=O)CN2CCN(S(=O)(=O)c3ccc(Br)cc3)CC2)cc(OC)c1 | inactive
O=C(COC(=O)c1ccc(F)cc1)NCCCc1ccccc1 | inactive
CS(=O)(=O)NCc1ccc(C(=O)NCc2ccccc2)cc1 | inactive
Cc1cccc(-n2ncc(Cl)c(Cl)c2=O)c1 | 4.11 µM (active)
CCOc1ccc(NC(=O)CCS(=O)(=O)c2ccc3c(c2)CCCN3C(=O)CC)cc1 | inactive
CC(C)(C)NC(=O)NCc1ccco1 | inactive
CC1=NCCN1S(=O)(=O)c1ccc(Br)c(C)c1 | inactive
Cc1ccc2nc3c(cc(C(=O)NCCc4ccccc4)c(=N)n3CC3CCCO3)c(=O)n2c1 (centres undefined) | 20.6 µM (active)
COc1ccc(OCCn2ccnc2C)cc1 | inactive
CCOCCCn1c(NN)nc2ccccc2c1=O | inactive
Cn1cc(C(=O)c2ccc(Cl)cc2Cl)cc1C(=O)NN | inactive
CC(=O)c1ccc(NC(=O)C2CCN(S(=O)(=O)c3c(C)noc3/C=C/c3ccc(C)cc3)CC2)cc1 | inactive
O=C(CN1C(=O)NC2(CCCC2)C1=O)Nc1ccc(F)c(F)c1F | inactive
CC(=O)c1ccc(S(=O)(=O)N2CCC3(CC2)OCCO3)cc1 | inactive
Fc1ccc(-c2ccc(NCCN3CCOCC3)nn2)cc1 | inactive
O=c1[nH]c2ccc(S(=O)(=O)N3CCCC3)cc2[nH]1 | inactive
c1ccc2[nH]c(NCCN3CCOCC3)nc2c1 | inactive
COc1ccc(CCNC(=O)COC(=O)Cc2ccccc2F)cc1 | inactive
O=[N+]([O-])c1cccc(S(=O)(=O)NCc2ccccn2)c1 | inactive
O=C(/C(=C/c1cccc(Cl)c1)c1nc2ccccc2[nH]1)c1ccccc1 | 23.1 µM (active)
CCc1c(O)nc(SCC(=O)Nc2ccccc2)n(C(C)CC)c1=O (centres undefined) | inactive
CCn1cc(C(=O)NCC2CCCO2)c(=O)c2cc(S(=O)(=O)N3CCCCC3)ccc21 (centres undefined) | inactive

SMILES | Potency
Cn1cc(S(=O)(=O)N2CCN(c3ccc(F)cc3)CC2)c(=O)n(C)c1=O | inactive
CS(=O)(=O)N1CCc2cc(C(=O)Nc3ccccc3Br)ccc21 | inactive
Cc1cccc(OCc2nnc(SCC(=O)N3CCN(C(=O)c4ccco4)CC3)n2C)c1C | inactive
CC(=O)c1nn(-c2ccccc2)c(=Nc2ccccc2)cc1C | inactive
O=C(CCSc1ccccc1)N1CCN(c2ccccc2F)CC1 | inactive
NC(=O)Cc1nc2scc(-c3ccc(Cl)cc3)c2c(=O)[nH]1 | inactive
CCOc1ccccc1NC(=O)C1CCC(CNc2c(N3CCOCC3)c(=O)c2=O)CC1 (centres undefined) | inactive
Cc1ccc(Cc2c(-c3ccco3)nc3ccc(Cl)cn23)cc1 | 11.6 µM (active)
O=C(Nc1cccc(-c2nc3ccccc3o2)c1)c1cccc(Br)c1 | 20.6 µM (active)
COCC(=O)Nc1ccc(Br)cc1 | inactive
C=CCOc1cccc(CNCc2cccnc2)c1 | inactive
O=c1[nH]c(=O)c2nc3ccccc3nc2[nH]1 | inactive
Cc1ccc(-c2nc(Cn3c(=O)cc(-c4ccccc4)c4c(C)nn(C)c43)c(C)o2)cc1 | inactive
COc1cccc(C(c2c(O)cc(C)n(Cc3ccco3)c2=O)N2CCN(c3ccccc3)CC2)c1 (centres undefined) | inactive
Cc1ccc2c(c1)N(CC(=O)N1CCOCC1)C(=O)CO2 | inactive
O=C(COC(=O)CC1CC2CCC1C2)NC(=O)NC1CCCC1 (centres undefined) | inactive
CC(C)(C)OC(=O)CNC(=O)c1[nH]cnc1C(=O)N[C@@H](CCCCN)C(=O)OC(C)(C)C | inactive
COCCNC(=O)CSc1nc(N)c(NC(=O)c2ccco2)c(=O)[nH]1 | inactive
Cn1nc(C(C)(C)C)c([N+](=O)[O-])c1C(N)=O | inactive
Cc1cc(C2=NNC(=Nc3ccc(S(=O)(=O)N4CCOCC4)cc3)SC2)c(C)n1CC1CCCO1 (centres undefined) | 2.91 µM (active)
COC(=O)c1cc(=O)n(-c2c(Cl)cc(C(F)(F)F)cc2Cl)[nH]1 | inactive
